Measured values from PubChem BioAssay AID1851 (National Center for Advancing Translational Sciences (NCATS), 2009).
The whole screen tested about 16,000 compounds, of which about 2,600 (16%) were called active. Another 20% or so got no clear call; they are omitted. The call rests on the fitted dose curve; in most records, active means well fitted curve in the direction sought with a large enough effect; inconclusive means small, poorly fitted or top-dose-only effect, or effect the other way; inactive means no such curve, though single readings can be large or run the other way. The list is a sample of the results.

target: Cytochrome P450 2D6 (Homo sapiens) (UniProt P10635); assay: Cytochrome panel assay with activity outcomes; conditions: recombinant CYP, pro-luciferin dealkylation, luminescence, p450-cyp2d6; series mostly up to 57.1 µM; activity, negative = inhibition: at the top concentration
Sequence (P10635 whole entry, looked up): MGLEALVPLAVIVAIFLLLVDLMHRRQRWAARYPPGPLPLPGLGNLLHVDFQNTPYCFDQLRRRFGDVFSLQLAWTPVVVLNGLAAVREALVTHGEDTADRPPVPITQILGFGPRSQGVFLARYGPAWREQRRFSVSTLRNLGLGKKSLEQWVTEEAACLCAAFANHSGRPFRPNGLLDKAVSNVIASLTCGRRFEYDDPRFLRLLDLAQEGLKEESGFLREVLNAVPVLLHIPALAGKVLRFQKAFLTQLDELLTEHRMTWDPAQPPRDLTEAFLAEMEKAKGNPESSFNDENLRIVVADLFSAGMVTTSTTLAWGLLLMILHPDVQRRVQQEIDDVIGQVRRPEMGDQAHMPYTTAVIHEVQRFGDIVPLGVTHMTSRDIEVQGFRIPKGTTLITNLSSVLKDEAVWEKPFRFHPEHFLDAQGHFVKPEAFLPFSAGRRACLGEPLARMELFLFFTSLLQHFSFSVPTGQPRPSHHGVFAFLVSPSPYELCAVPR
On the % scale 0 is the no-effect control and ±100 the full control effect.

activity, negative = inhibition, inactive:
CCOC(=O)c1[nH]c2cc3c(cc2c1NC(=O)CN1CCC2(CC1)OCCO2)OCO3 3.18%, O=C1O[C@@H]([C@H](O)[C@H](O)[C@H](O)CO)[C@@H](O)[C@@H]1O 7.22% [at 11.4 µM], CCn1ncc(/C=C/C(=O)NCc2cn(C)nc2C)c1C 12.8%, CCNS(=O)(=O)c1ccc(NS(C)(=O)=O)cc1 -5.1%, Clc1ccc(Sc2cc(N3CCOCC3)nc(-c3ccccc3)n2)cc1 12.3%, N#Cc1cccc(NC(=O)N2CCCC3(CCN(C(=O)c4cnccn4)CC3)C2)c1 -0.699%, COC(Cc1nnc(SC)n1-c1ccccc1)OC 10.6%, CCn1c(=O)[nH]c2ccccc21 -7.63%, Cc1nc(/N=C(\N)Nc2ccccc2)nc2ccccc12 -12.1%, CNC(=O)NC(=S)NC(=O)c1ccc(OC)cc1 -4.2%, Cc1cccc(C)c1NC(=O)N1CCC(N2CCCCC2)CC1 -13.6%, O=c1c(-c2ccccc2)nc2cncnc2n1Cc1ccccc1Cl -6.57%, Nc1nc(NCc2ccccc2)nc(Nc2cccc(F)c2)c1[N+](=O)[O-] 4.86%, Cn1c(=O)c2c(nc(NCCNc3nc4c(c(=O)n(C)c(=O)n4C)n3C)n2C)n(C)c1=O 14.2% [at 11.4 µM], O=[N+]([O-])c1cc(/C=N/O)ccc1SCc1ccccc1 16%, O=C(CSC1=NCCS1)N1CCN(c2ccc(Cl)cc2)CC1 -27.3%, Cc1cc(C)c2c(SCc3ccc(Cl)cc3Cl)nc(N)nc2n1 -17.3% [at 11.4 µM], CNc1cc(CS(=O)c2ccccc2)nc(-c2ccccc2)n1 (stereo not given) -6.79%, CCCSc1cc(N2CCCC2)nc(-c2ccccc2)n1 -6.04%, CO[C@@H](NC(N)=O)C(=O)O 2.43% [at 11.4 µM], Cn1c(=O)c(-c2ccccc2)nc2cnc(N3CCOCC3)nc21 -3.69%, CC(C)c1ccc(C(=O)CC2(O)C(=O)N(CN3CCOCC3)c3ccccc32)cc1 (stereo not given) 17.8%, O=C(Nc1cccc2cccnc12)[C@@H]1[C@@H](C(=O)O)[C@H]2CC[C@@H]1O2 5.88% [at 11.4 µM], COc1ccc(CC(=S)N2CCOCC2)cc1OC 0.628%, O=C(Nc1cnn(Cc2ccc(Cl)cc2)c1)c1ccc([N+](=O)[O-])cc1 -21.1%, CC(OC(=O)Cn1c(C(F)(F)F)nc2ccccc21)C(N)=O (stereo not given) 0.379%, CCS(=O)(=O)c1ccc2c(c1)N(S(C)(=O)=O)CC(C(=O)NCCOC)O2 (stereo not given) -11.3%, CCOc1ccc2nc(NC(=O)c3ccc(S(=O)(=O)N4CCOCC4)cc3)sc2c1 -6.21%, O=C(O)/C=C\C(=O)Nc1ccccn1 7.8% [at 11.4 µM], Clc1ccc(Cl)c(Nc2ccnc(SCc3ccccc3)n2)c1 -0.772% [at 11.4 µM], CCOc1cc(S(=O)(=O)N(Cc2ccccc2)Cc2ccccc2)c(OCC)cc1-n1cnnn1 -10.1%, CSc1nc(-c2ccc(C)cc2)[nH]c1S(=O)(=O)c1ccccc1 -14.3%, Cc1noc(N)c1C(=O)Nc1ccc(F)cc1 -8.7%, CC(C)c1cccc2nc3c(c(C(C)(C)C)c12)Cn1c-3cccc1=O -17.1%, O=C(Cc1ccccc1)N/N=C/c1cc(Br)c(Br)o1 -11.9%, C[C@@H](CCC(=O)O)C(=O)O 1.74% [at 11.4 µM], COc1ccc(Nc2cc(C(=O)NCCCN3CCN(C)CC3)c3ccccc3n2)cc1 -17.4%, COc1ccc(-c2csc(NC(=O)Cn3nc(C)cc3C)n2)cc1 -0.175%, Cc1cc(C)n2c(SCC(=O)N(C)C3CCS(=O)(=O)C3)nnc2n1 (stereo not given) -4.18%, Cc1cc(C)c(C#N)c(Oc2ccccc2)n1 -8.33%, CCC/C=C(\CCC)C(NC(=O)c1cccs1)c1ccc(C(F)(F)F)cc1 (stereo not given) 4.02%, CCC(=O)Nc1cccc(NC(=O)CSc2nnnn2Cc2ccccc2)c1 -19.3%, Cc1ccccc1-c1ccc2ncnc(N3CCNCC3)c2c1 -9.34%, CC(C)Cn1cnc2c(SCc3ccccn3)nc(N)nc21 6.1% [at 11.4 µM], COC(=O)[C@@H]1CC[C@H](C)[C@@H](c2ccc(C)cc2)N1C(=O)c1ccc(/C=N\O[C@@H](C)c2cn([C@H]3COC[C@H]3O)nn2)cc1 -10% [at 11.4 µM], Cc1cc(=O)oc(C)c1C(=O)N1CCCCC1 15.6%, CC(C)(C)C(=O)OCc1cn(-c2ccc(Cl)cc2)nn1 -28.8%, CSc1c(-c2ccccc2)nc2ccc(Cl)cc2c1C(=O)O 0.481%, COc1ccc(-n2c(=O)c(CCc3ccccc3)nc3cnc(N4CCN(C)CC4)nc32)cc1 -5.66%, CCCC/C=C/C(NC(=O)c1ccc(C(F)(F)F)cc1)c1ccccc1 (stereo not given) 0.459%, O=c1[nH]ccc2c(O)cccc12 -11.8%

AC50, active:
O=C(Nc1ccc(Cl)c(C(F)(F)F)c1)C1CCCN(S(=O)(=O)c2cnc[nH]2)C1 (stereo not given) 3.98 µM, OC1CC2CC[C@H](C1)N2CCCN1c2ccccc2Sc2ccc(Cl)cc21 (stereo not given in full) 0.0631 µM, CCOc1ccc(C(=O)Nc2ccc(Cl)cn2)cc1Cl 7.94 µM, O=C(NCCCN1CCCCCC1)[C@@H](c1ccccc1)C1CCCCC1 0.631 µM, NC(N)=N/N=C(/c1ccccc1)c1ccc(O)cc1O 1.26 µM, O=S1(=O)[C@H]([C@H]2CC3c4ccccc4C2c2ccccc23)[C@@H](N2CCCCC2)[C@@H]1c1ccccc1 3.16 µM, CN(CC(=O)N1CCN(c2ccccc2)CC1)S(=O)(=O)c1cnc[nH]1 14.1 µM, CSc1ccc(Cl)c(C(=O)NCCOc2cc(C)ccc2C(C)C)c1 11.2 µM, FC(F)(F)c1ccccc1-c1cncnc1NCc1cccs1 15.8 µM, Cc1cc(C)c(S(=O)(=O)NCC2CCC(C(=O)NCc3ccc4c(c3)OCO4)CC2)c(C)c1 (stereo not given) 12.6 µM, O=C(O)c1ccc2c3c1cccc3c(=O)n1c3ccccc3nc21 15.8 µM, CCN(CCO)Cc1csc2cccc(Br)c12 15.8 µM, O=C(Nc1cccnc1)c1ccc(COc2cc(Cl)ccc2Cl)o1 15.8 µM

AC50, inactive:
C/C=C\C[C@@H](C)[C@@H](O)[C@H]1C(=O)N[C@@H](CC)C(=O)N(C)CC(=O)N(C)[C@@H](CC(C)C)C(=O)N[C@@H](C(C)C)C(=O)N(C)[C@@H](CC(C)C)C(=O)N[C@@H](C)C(=O)N[C@H](C)C(=O)N(C)[C@@H](CC(C)C)C(=O)N(C)[C@@H](CC(C)C)C(=O)N(C)[C@@H](C(C)C)C(=O)N1C
